CF NFkB inh – inhibitors of PAF-induced NF-kB signaling, primary screen, cell-based, GFP fluorescence, uHTS. KKLEB NF-kB-GFP reporter, GFP fluorescence overnight. inhibition, % at 5 µM. hit rate 0.86% among 360,000. AID 588850, 2011;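 active = at least 50% inhibition at 5 µM, scaled per plate between neutral and stimulator controls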;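 also: PAF is a Pseudomonas aeruginosa culture filtrate used as stimulus; plate controls were PAF-stimulated DMSO wells for no effect and unstimulated DMSO wells for full effect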
HIF-2a block – HIF-2a reporter inhibitors, primary screen, luminescence, 786-0 RCC cells | 786-0 RCC cells HIF-2a reporter, luciferase luminescence, overnight | hit rate 0.72% among 360,000 | inhibition, % at 18.8 µM;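 active = inhibition of the luminescence signal of 40% or more relative to plate controls, in a single-dose primary screen at 18.75 µM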
KKLEB cytotox – cytotoxicity in KKLEB CF airway cells, primary screen, cytotoxicity control for CF NF-kB inhibitor project, cell-based, uHTS, fluorescence assay plates; KKLEB CF airway cells viability, ATPlite luminescence, overnight; active compounds read low; cells stimulated with P. aeruginosa culture filtrate; activity change (cytotoxicity), % at 5 µM; hit rate 0.36% among 360,000; AID 602141, 2011;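 active = corrected activity change at or below -50% at 5 µM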
Peg3 promoter – Peg3 promoter-driven luciferase inhibitors, primary screen, cell-based, HeLa, luciferase luminescence. hit rate 1.7% among 360,000. AID 588405, 2011. inhibition, % at 20 µM. HeLa PEG-Prom luciferase reporter, overnight;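 active = inhibition of at least 50% at 20 µM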
Shn3 3UTR inh – reduction of Shn3 3'UTR firefly luciferase signal, primary screen, Schnurri-3 inhibitor project, cell-based, Clone20 osteoblasts, set 2 | Clone20 osteoblast Shn3 3'UTR firefly luciferase, 24 h | inhibition, % at 12.5 µM | hit rate 0.52% among 360,000 | AID 588674, 2011;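 active = mean inhibition of at least 75% with every replicate also reaching 75%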;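 also: 0% = median of neutral control wells and 100% = pilot-screen positive control compound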
MITF TRPM1 inh – inhibitors of MITF-dependent TRPM1 promoter reporter, primary screen, cell-based, SK-MEL-5, single point, luciferase; hit rate 0.83% among 330,000; inhibition, % at 12.5 µM; SK-MEL-5 TRPM1 promoter luciferase, 24 h; AID 488899, 2010;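 active = mean inhibition across replicates of 60% or more, whatever share of single replicates reaches that level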
* = called active by the depositor; . = no result shown; ! = not active in a repeat. Hits are enriched below; roughly 2.7% of the tested compounds scored in any of these assays.

SMILES	CF NFkB inh	HIF-2a block	KKLEB cytotox	Peg3 promoter	Shn3 3UTR inh	MITF TRPM1 inh
COc1ccc(NC(=O)C2(C)Cc3c(-c4cccc(C(N)=O)c4)ccnc3O2)cc1 (stereo unspecified)	-27	14	-7	3	6	.
CC/C(=C(\c1ccc(O)cc1)c1ccc(OCCN(C)C)cc1)c1ccccc1	-26	18	4	57*	-17	9
COc1cc(C(C[N+](=O)[O-])c2c(N)n(C)c(=O)n(C)c2=O)ccc1O (stereo unspecified)	42	23	-3	23	-2	6
O=C(/C=C/c1ccc([N+](=O)[O-])cc1)Nc1ncc([N+](=O)[O-])s1	38	-78	-52*	-29	35	42
O=C(NCc1ccccc1)c1cc(C2CCCN(C(=O)c3ccccc3)C2)on1 (stereo unspecified)	-2	1	-18	6	3	.
OC(c1cccc(CN2CCCCC2)c1)c1ncc(-c2cccc3ccccc23)[nH]1 (stereo unspecified)	10	-17	2	8	22	.
Oc1cccc(-c2nc3c4c(ncn3n2)-c2ccccc2CC42CCCC2)c1	14	26	-7	54*	41	20
CN(C)CCN=Cc1c(O)n(Cc2ccccc2)c(=O)c2ccccc12	8	5	-8	7	-8	-1
O=C(Nc1ccn(Cc2ccccc2F)n1)c1ccc(COc2ccc(Br)cc2)cc1	48	-7	-64*	-5	73	4
CCc1nc2c(OCc3ccc(C(F)(F)F)cc3)cccn2c1N(C)C(=O)C1CC1	-9	-2	4	14	2	.
Cc1ccc(CS/C(Nc2ccccc2C)=C(\C#N)C(=O)NCc2ccco2)c(C)c1	-4	23	-14	51*	27	-5
CC(=O)Nc1cc(-c2ccccc2)cn2c(-c3cccc(C(C)=O)c3)cnc12	-72	-1	14	8	5	.
CCc1nnc2n1N=C(c1ccc(-c3cc(Cl)ccc3Cl)o1)CS2	-13	-6	-26	63*	1	-24
CC(=O)c1ccc(OC2(C)CCN(Cc3cc4ccccc4[nH]3)C2)cc1 (stereo unspecified)	1	9	3	-13	4	.
COC1(OC)C(/C=C/c2ccc(Cl)cc2)C(C#N)(C#N)C1(OC)OC (stereo unspecified)	57*	13	-60*	63*	18	14
Cc1ccc(S(=O)(=O)Nc2ccc(Nc3nccn4c(-c5ccc6ccccc6c5)cnc34)cc2)cc1	-9	-64	-5	-50	12	.
Oc1ccccc1C(Nc1nccs1)c1ccc2cccnc2c1O (stereo unspecified)	-6	20	0	47	93*	19
CC(C)c1ccc2c(c1)CC[C@H]1[C@](C)(CN)CCC[C@]21C	21	-68	-17	90*!	-4	102*!
COC(=O)c1ccc(N2CCN(C)CC2)c(NC(=O)c2sc3ccccc3c2Cl)c1	-37	-28	7	110*	3	0
O=C(c1cc2cc(Cl)cc(Cl)c2oc1=O)N1CCOCC1	-8	9	0	55*	-7	8
CCc1ccc(/C=C2\SC(=S)N(CCCC(=O)Nc3ccc(C(=O)O)cc3)C2=O)cc1	8	-34	7	-9	27	3
COc1cccc(-c2sc3ccccc3c2-c2ccc(OCCN3CCCCC3)cc2)c1	29	15	-46	84*	10	-8
NC(=O)N/N=C\c1cc(Br)ccc1O	1	12	14	13	-31	-4
O=C(C(=O)N1CCN(C(=O)OCc2ccccc2)CC1)c1cccnc1	.	-5	.	.	.	.
O=C(c1cc(C(=O)NCCc2ccccc2)c(=O)n(CCc2ccccc2)c1)c1cc(Cl)ccc1O	36	10	-24	52*	44	-7
O=C(Nc1ccc(OCC(F)(F)C(F)F)c(C(F)(F)F)c1)c1ccc(Cl)cc1	42	-13	-40	25	78	68*
O=C(C[C@@H]1CC[C@H](NC(=O)Cc2ccccn2)[C@@H](CO)O1)NCCc1ccccc1	.	0	.	.	.	.

Source: PubChem BioAssay
